High-throughput results deposited in PubChem by National Center for Advancing Translational Sciences (NCATS).
The full list was thinned out, with hits kept by preference.
Pf Dd2 growth: Plasmodium falciparum Dd2 growth inhibition | AID 1347417 | 120,000 tested, 4.3% active | P. falciparum Dd2 growth, SYBR Green, 72 h | Potency, µM (doses to about 28.9 µM), actives largely listed as inhibitors; active means well fitted inhibition curve with a large enough effect; further: nearly all actives have a fitted effect of over 65% in size
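Readout: SYBR Green fluorescence, 485 nm excitation, 535 nm emission, after ~16 h lysis at 37C. Before that, Dd2-infected red cells (2.5% hematocrit) grew 72 h with compound, 29 uM top final concentration.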
Numbers stand for hits; [ ] = dose if it differs, or a comment.

O=C1CC2(CCN([S+](=O)([O-])c3cccc(C(F)(F)F)c3)CC2)Oc2ccccc21 was read as Pf Dd2 growth inactive.
`CCC(c1cccs1)N1C(=O)[C@H]2CN(C(=O)NC)C[C@H]2C1=O` (stereo partly drawn) gave Pf Dd2 growth inactive.
Screening CC(=O)Nc1cccc(-c2nc(-c3c(C)noc3C)cc3cc(C)oc23)c1 returned Pf Dd2 growth inactive.
`COc1ccc(-c2nc(CSCC(=O)N3CCN(c4ccccc4F)CC3)c(C)o2)cc1` gave Pf Dd2 growth 6.3µM.
`Cc1cnc(C)c(N2CCC(COc3cnc4c(ccn4CC(N)=O)c3)CC2)n1` gave Pf Dd2 growth inactive.
O=C(N[C@H]1CCN2C(=O)N(c3ccc(F)c(Cl)c3)C(=O)[C@@H]2C1)c1cccs1 was read as Pf Dd2 growth inactive.
For Cc1cccc(N2CCN(c3nccc(-c4ccccn4)n3)CC2)n1 the results were Pf Dd2 growth inactive.
For N#Cc1ccc(CN2CCC3(C2)C(=O)Nc2ccccc23)cc1 (stereo not drawn) the results were Pf Dd2 growth inactive.
For NC(=O)N1CCCC(C(=O)N2CCCN(c3ccc(F)cc3)CC2)C1 (stereo not drawn) the results were Pf Dd2 growth inactive.
Cc1cccc(C(=O)N2CCCCCNC(=O)[C@H]3C[C@H](C(=O)N4CCc5ccccc5C4)C[C@H]32)c1 was read as Pf Dd2 growth 8.9µM.
`O=C1Nc2ccccc2CC12CCN(Cc1cccnc1)CC2` gave Pf Dd2 growth inactive.
Screening COc1ccc(C2=C(C(C)=O)Sc3nnc(-c4ccc(C)cc4)n3N2C(C)=O)cc1OC returned Pf Dd2 growth 2.51µM.
`COc1ccc([N+](=O)[O-])cc1NC(c1nnc(-c2ccccc2)o1)c1ccccc1F` (stereo not drawn) gave Pf Dd2 growth 13µM.
`COc1ccc(CCNC(=O)c2c[nH]n3c(=O)c(Cc4ccccc4Cl)c(C)nc23)cc1OC` gave Pf Dd2 growth 10µM.
COc1ccc(-c2c3c(nc4sc(C(=O)Nc5ccc(F)cc5)c(N)c24)CC(C)(C)CC3=O)cc1 was read as Pf Dd2 growth 0.562µM.
For CCS(=O)(=O)Nc1ccc(C2(C(=O)NCc3ccc(F)cc3F)CCCCC2)cc1 the results were Pf Dd2 growth inactive.
c1cc2nc(C3CCCCN3)[nH]c2cn1 (stereo not drawn) was read as Pf Dd2 growth inactive.
Screening O=C([C@H]1C[C@H](Oc2ccccc2)CN1Cc1ccc2[nH]ccc2c1)N1CCOCC1 returned Pf Dd2 growth inactive.
CC(=O)N(C1CCOCC1)C1CCN(S(=O)(=O)c2ccccc2)CC1 was read as Pf Dd2 growth inactive.
Screening Cc1cc(C)n(C(C)C(=O)N2CCn3nc(Cc4ccccc4)cc3C2)n1 (stereo not drawn) returned Pf Dd2 growth inactive.
Screening CC(C)C(=O)N1Cc2ccccc2CC2(CCCN2C)C1 (stereo not drawn) returned Pf Dd2 growth 10µM.
Screening COc1cccc(NC(=O)N2CCCC3(C2)Nc2cccnc2NC3=NC2CCCC2)c1 (stereo not drawn) returned Pf Dd2 growth inactive[5.79 µM].
CCc1ncc(C(=O)NC(c2ccc(C)cc2)c2cccs2)cn1 (stereo not drawn) was read as Pf Dd2 growth 10µM.
For Cn1nnnc1C1CCCN(C(=O)NC2CCCCC2)C1 (stereo not drawn) the results were Pf Dd2 growth inactive.
`Cc1cc2nc3n(c(=O)c2n1CC(=O)NCCCc1ccccc1)CCCC3` gave Pf Dd2 growth inactive.
CCn1c(=O)n(-c2ccc3c(c2)OCO3)c2nc(-c3cccc(OC)c3OC)nc(C(N)=O)c21 was read as Pf Dd2 growth inactive.
CC(C)N1C(=O)CO[C@H]2CCN(Cc3ccccn3)CC[C@@H]21 was read as Pf Dd2 growth inactive.
`CC1CCN(C(=O)c2cc3c(s2)CCC(C(=O)O)C3)CC1` (stereo not drawn) gave Pf Dd2 growth inactive.
Screening COCCOc1ccc2c(n1)CCN(C(=O)c1ccccc1C)C2 returned Pf Dd2 growth inactive.
CN(CCc1ccccc1)[C@@H]1[C@H](O)[C@H](CO)O[C@@H]1CNS(=O)(=O)c1cccs1 was read as Pf Dd2 growth inactive.
`CCNc1cc(N2CCN(C3CCCCC3)CC2)c2noc3c2c1C(=O)c1ccccc1-3` gave Pf Dd2 growth 5µM.
For CN1CCN(C(=O)C[C@@H]2CCNC[C@@H]2Cc2cc(-c3ccccc3)on2)CC1 the results were Pf Dd2 growth inactive.
Screening Cc1ccc2c(n1)N(C)[C@H](CO)CCN(Cc1ccccc1Cl)C2 returned Pf Dd2 growth inactive.
For CCOC(=O)c1c(C)oc2nc(C)nc(NCCc3ccc(OC)c(OC)c3)c12 the results were Pf Dd2 growth inactive.
For CC1=C[C@@H](CNC(=O)COc2ccccc2)[C@H](C(C)C)C[C@H]1CC(=O)Nc1ccccn1 the results were Pf Dd2 growth inactive.
Screening Cc1ccc(-c2noc(CSc3nnc(Cc4ccccc4)n3-c3cccc(C)c3)n2)cc1 returned Pf Dd2 growth inactive.
For Cn1cccc1CN1CCC2(CC1)C(=NC1CCCCC1)NC(=O)N2c1cccnc1 the results were Pf Dd2 growth inactive.
For COc1ccc(-c2ccc3nnc(CNC(=O)c4cc(F)ccc4F)n3n2)cc1 the results were Pf Dd2 growth inactive.
NC(=O)c1cccc(CN2CCC3(Cc4ccccc4N(C(=O)C4CCCC4)C3)C2)c1 (stereo not drawn) was read as Pf Dd2 growth inactive.
Screening COCC(=O)N[C@@H]1CN(Cc2cnn(C)c2C)C[C@H]1CO returned Pf Dd2 growth inactive.
For CCc1cccc(-n2c(=O)c3cccnc3n2CC(=O)Nc2c(C)cc(C)cc2C)c1 the results were Pf Dd2 growth inactive.
`CCOC(=O)N1CCC(NC(=O)c2ccc3c(c2)N(Cc2cc(C)ccc2C)C(=O)c2ccccc2S3(=O)=O)CC1` gave Pf Dd2 growth 11µM.
For Clc1ccccc1C1(c2ccnc(CC3CC3)n2)CCNCC1 the results were Pf Dd2 growth 5.01µM.
Screening CN(C)C(=O)c1nc(-c2ccc(Cl)nc2)c2ccccn12 returned Pf Dd2 growth inactive.
For O=C(C1CCCC1)N1CC2(CCN(Cc3ccc(Cl)cc3)C2)Cc2ccccc21 (stereo not drawn) the results were Pf Dd2 growth 14.1µM.
`Cc1nc(N2CCCC2)ncc1C(=O)NCc1cccc(Cl)c1` gave Pf Dd2 growth inactive.
C=CCNC(=O)C1CC(=O)N(c2n[nH]c3cccc(F)c23)C1 (stereo not drawn) was read as Pf Dd2 growth inactive.
Screening O=c1c2c(CO)c(-c3ccccc3)nn2ccn1CCc1ccccc1 returned Pf Dd2 growth inactive.
`CC1=C[C@@H](CNC(=O)C2CC2)[C@H](C(C)C)C[C@H]1Cc1nc2ncccc2[nH]1` gave Pf Dd2 growth inactive.
`Cc1ccc(-n2nc(C)c([C@H]3C=C[C@@H](O)C3)c2C)cc1Cl` gave Pf Dd2 growth inactive.
Cc1cccc(-n2nnnc2S(C)(=O)=O)c1 was read as Pf Dd2 growth 11µM.
Screening C=CCOC(=O)C1=C(C)N=C2SC=C(CC(=O)NCc3ccco3)N2C1c1cccc(C)c1 (stereo not drawn) returned Pf Dd2 growth inactive.
Cn1nccc1C(=O)N1CCNc2cnc(Nc3ccccc3)nc2C1 was read as Pf Dd2 growth inactive.
c1ccc(OCc2cc(CC3(NC4CCC4)COC3)no2)cc1 was read as Pf Dd2 growth inactive.
Screening CC(C)c1noc(C2CCCN2S(=O)(=O)N2CCCCCC2)n1 (stereo not drawn) returned Pf Dd2 growth inactive.
`Cc1ccccc1OCC1CN(Cc2c[nH]c3ccccc23)C(=O)c2c(ccnc2-c2ccc(OCC(=O)O)cc2)O1` (stereo not drawn) gave Pf Dd2 growth inactive.
For CCCN(CC1CCOC1)S(=O)(=O)c1cc(F)cc(F)c1 (stereo not drawn) the results were Pf Dd2 growth inactive[5.79 µM].
